Measured values taken from article PMC9838217, “Structure of SALL4 zinc finger domain reveals link between AT-rich DNA binding and Okihiro syndrome”.

The sequences below were run against T1, SALL4 ZFC4 WT (HT-SELEX) (Mus musculus, UniProt Q8BX22 870-940) (assay: HT-SELEX; high values mean tight binding). Details: protein: recombinant; vector His6-GST; dsDNA, one strand shown.
T1 sequence: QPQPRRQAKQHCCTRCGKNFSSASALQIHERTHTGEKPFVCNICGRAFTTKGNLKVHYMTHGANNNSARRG
Outline: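 A 100 µl reaction of 10 mM Tris–HCl pH 7.5, 50 mM NaCl, poly(dI-dC) and DTT held purified recombinant mouse SALL4 zinc finger cluster 4 (residues 870–940, 1 µg) and library DNA (1.5 µg first cycle, 200 ng later) for 10 min at room temperature. Complexes captured on Ni2+ beads were washed, PCR-amplified and reselected for up to 6 cycles, in triplicate, then MiSeq-sequenced and scanned for 6-mers. Binding signal is the read fraction of each canonical k-mer expressed as fold change over the initial random library.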

Row | Sequence | binding signal [fold-change vs cycle 0]
1 | TAGCGA | 0.54 ± 0.0286
2 | ATCCCG | 0.428 ± 0.0246
3 | CCCTTC | 0.486 ± 0.0255
4 | CTTTGC | 0.581 ± 0.0144
5 | CCGTTA | 0.746 ± 0.0254
6 | CATGCC | 0.31 ± 0.0224
7 | GGATGA | 0.897 ± 0.0305
8 | ACAGAG | 0.763 ± 0.0507
9 | CGGTGA | 0.364 ± 0.0107
10 | TCCACA | 0.698 ± 0.0439
11 | ATGAAT | 3.02 ± 0.199
12 | AAACCG | 0.532 ± 0.0183
13 | GCAGGA | 0.338 ± 0.0276
14 | GACTGC | 0.3204 ± 0.00172
15 | CCATCG | 0.385 ± 0.00824
16 | ATCAGG | 0.876 ± 0.0408
17 | GGTCTA | 0.681 ± 0.0386
18 | GGATAC | 0.871 ± 0.0477
19 | ATAGCG | 0.516 ± 0.00601
20 | CTGTGA | 0.75 ± 0.0215

Row | Sequence | binding signal [fold-change vs cycle 0]
21 | GGCAAA | 0.399 ± 0.0111
22 | ACAGTG | 0.745 ± 0.062
23 | CGTACC | 0.409 ± 0.0203
24 | AATGGG | 0.774 ± 0.0508
25 | AATCTC | 1.38 ± 0.0549
26 | ATGTTG | 1.2 ± 0.026
27 | ACCGTC | 0.344 ± 0.0295
28 | AAGAAC | 1.29 ± 0.0399
29 | CTTACA | 1.41 ± 0.0514
30 | ATTCCC | 0.877 ± 0.0328
31 | TACTCA | 1.43 ± 0.0381
32 | CAGTGA | 0.806 ± 0.0191
33 | ACGGTG | 0.355 ± 0.0186
34 | CCTACG | 0.357 ± 0.0238
35 | ACGTAG | 0.7133 ± 0.00555
36 | AACCTC | 0.87 ± 0.0372
37 | GGTACC | 0.421 ± 0.0151
38 | GATCAC | 0.862 ± 0.0581
39 | AAGTCG | 0.537 ± 0.0353
40 | ATCGAT | 1.23 ± 0.075
